JMJD2E inh – inhibitors of human JMJD2E histone demethylase | JMJD2E catalytic domain, FDH-coupled NADH fluorescence (FDH is formaldehyde dehydrogenase) | Potency, µM (doses to about 57.1 µM), without a hit: at the top dose activity change, negative = inhibition, usual class: inhibitors | hit rate 1.6% among 230,000 | AID 2147; active = well fitted inhibition curve with a large enough effect, not every such curve was filed as active; inconclusive = small, poorly fitted or top-dose-only effect, or another doubt; inactive = no such curve, though single readings can be large or run the other way;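 also: 0% = wells with enzyme and -100% = buffer wells without enzyme; nearly all actives have a fitted effect of over 50% in size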
HPGD inh – blocks human HPGD enzyme activity; AID 894; hit rate 4.3% among 150,000; purified HPGD, NADH fluorescence kinetic, PGE2 substrate; P15428; Potency, µM, without a hit: at the top dose activity change, negative = inhibition, most hits filed as inhibitors; active = well fitted inhibition curve with a large enough effect, not every such curve was filed as active; inconclusive = small, poorly fitted or top-dose-only effect, or another doubt; inactive = no such curve, though single readings can be large or run the other way
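NADH formation kinetics: reaction with 30 uM PGE2 and 1 mM NAD+ (final), 20 nM enzyme, Tris-HCl pH 8 with Tween 20, after 15 min compound preincubation at room temperature. Fluorescence change, last versus first of five reads.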
Tau fibril ThT – blocks human tau fibril formation measured by thioflavin T; P10636; recombinant tau K18 P301L, heparin-induced fibrillization, ThT fluorescence; Potency, µM (highest dose often 57.4 µM), for inactives: at the top dose activity, negative = inhibition, most hits filed as inhibitors; hit rate 2.1% among 270,000; also: nearly all actives have a fitted effect of over 55% in size
Target sequence (P10636 561-689 P618L limits assumed): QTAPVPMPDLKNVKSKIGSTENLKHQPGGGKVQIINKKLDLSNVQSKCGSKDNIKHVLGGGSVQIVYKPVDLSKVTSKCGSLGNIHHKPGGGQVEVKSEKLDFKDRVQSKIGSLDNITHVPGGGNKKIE
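Fibril formation assay: tau K18 P301L at 15 uM with trace Alexa 594 label, heparin inducer 20 uM, pH 7 sodium acetate buffer, 37 C for 6 hr; endpoint ThT signal.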
Tau fibril FP – inhibitors of human tau fibril formation. K18 P301L tau heparin fibrillization, Alexa594 FP, 6 h. Potency, µM (top dose mostly 57.7 µM), without a hit: at the highest dose activity, negative = inhibition, most hits filed as inhibitors. hit rate 0.39% among 280,000; also: nearly all actives have a fitted effect of over 55% in size
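Compound effects on tau fibrillization are measured by Alexa 594 fluorescence polarization (ex 555, em 632 nm). K18 P301L tau is used at 15 uM with 0.24 uM labeled tracer, and 20 uM heparin induces aggregation over 6 hr at 37 C.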
ALDH1A1 inh – inhibitors of human aldehyde dehydrogenase 1A1 | AID 1030 | Potency, µM (titrated, usually from 75.3 µM), inactives show at the highest dose activity, negative = inhibition, most hits filed as inhibitors | Purified ALDH1A1, NADH fluorescence, propionaldehyde substrate | hit rate 7.3% among 220,000 | P00352; active = well fitted inhibition curve with a large enough effect, not every such curve was filed as active; inconclusive = small, poorly fitted or top-dose-only effect, or another doubt; inactive = no such curve, though single readings can be large or run the other way;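 also: plate controls were no enzyme wells and a reference inhibitor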
Target sequence (P00352 whole entry, looked up): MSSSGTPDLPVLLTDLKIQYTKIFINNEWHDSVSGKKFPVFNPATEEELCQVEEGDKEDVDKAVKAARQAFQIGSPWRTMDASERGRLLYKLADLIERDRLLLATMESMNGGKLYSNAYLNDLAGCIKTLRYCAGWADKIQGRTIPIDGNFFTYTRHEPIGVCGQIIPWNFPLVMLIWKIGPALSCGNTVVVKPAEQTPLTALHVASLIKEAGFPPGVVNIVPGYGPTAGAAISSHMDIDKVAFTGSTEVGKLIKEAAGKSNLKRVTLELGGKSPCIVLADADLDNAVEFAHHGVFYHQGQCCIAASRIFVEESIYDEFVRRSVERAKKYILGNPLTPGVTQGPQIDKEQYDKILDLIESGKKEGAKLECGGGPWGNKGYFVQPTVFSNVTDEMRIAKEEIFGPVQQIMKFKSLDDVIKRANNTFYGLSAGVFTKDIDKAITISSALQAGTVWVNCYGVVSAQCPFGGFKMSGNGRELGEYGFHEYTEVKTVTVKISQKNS
Tau fluor counter – counter-screen for tau fibril formation inhibitors. Potency, µM (top dose mostly 57.7 µM), without a hit: at the highest dose activity change, negative = decrease. hit rate 0.93% among 280,000. tau K18 P301L Alexa594 fluorescence, heparin fibrillization. AID 1463; also: nearly all actives have a fitted effect of over 55% in size
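Human tau K18 P301L (15 uM unlabeled, 0.24 uM Alexa 594-labeled) in 100 mM sodium acetate pH 7 with 20 uM heparin, 6 hr at 37 C. ThT 30 uM added, 1 hr ambient; Alexa 594 FP and total fluorescence read at 555/632 nm.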
* marks the source's active call; other numbers are inactive results; ? = inconclusive; / = no result given; [ ] = dose if it differs, or a comment. In the library only some 9.9% were active in any assay of this set; here they are far more common. Unless noted, calls follow the shape of the dose curve; as a rule, active = well fitted curve in the direction sought with a large enough effect; inconclusive = small, poorly fitted or top-dose-only effect, or another doubt; inactive = no such curve, though single readings can be large; an effect the other way counts as inactive or inconclusive. Unless noted, % is scaled to controls: 0 for no effect and ±100 for the full control effect; potency is read from the fitted curve at half-maximal effect.

SMILES	JMJD2E inh	HPGD inh	Tau fibril ThT	Tau fibril FP	ALDH1A1 inh	Tau fluor counter
COC(=O)c1cc2c(cc1Cl)N1CCCCCC1=NS2(=O)=O	6%	/	-7%	0%	/	-7%
CCOc1ccc(C2CC(c3ccc(F)cc3)n3ncnc3N2)cc1 (stereo unspecified)	-12%	2%	-1%	3%	-4%	-10%
Cc1c(C(=O)OC2CCCCCC2)[nH]c2c1C(=O)CC(c1ccc(N(C)C)cc1)C2 (stereo unspecified)	/	/	-4%	11%	/	-2%
Cc1ccc2onc(CNC(=O)NCc3ccc(Cl)cc3)c2c1	/	/	0%	?	/	-3%
COCCn1c(=O)c2cc3c(=O)n(CCOC)c(=O)c3cc2c1=O	-1%	-6%	-11%	1%	18µM*	-9%
CCc1cc2c(NCC3CCCO3)ncnc2s1 (stereo unspecified)	?	14µM*	2%	9%	?	1%
CN(CC(=O)NCCC1=CCCCC1)S(=O)(=O)c1ccc2c(c1)c(=O)n(C)c(=O)n2C	-4%	-10%	-8%	?	32µM*	-13%
COC(=O)c1c(C)oc2c1cc(NS(=O)(=O)c1cccs1)c1ccccc12	-4%	-2%	-21%	7%	7.9µM*	?
S=c1[nH]nc(-c2ccc3ccccc3n2)n1Cc1ccccc1	-21%	11µM*	-3%	-8%	6%	-11%
CN1CCN(C(c2ccc(F)cc2)c2sc3nc(-c4ccco4)nn3c2O)CC1 (stereo unspecified)	/	/	-13%	-11%	/	-15%
NC(=S)C1COc2ccccc2O1 (stereo unspecified)	1%	/	8%	2%	/	9%
CCN(CC)C(=O)C(=O)c1cn(CC(=O)N2CCc3ccccc3C2)c2ccccc12	-4%	/	9%	2%	0.71µM*	-3%
CCSc1n[nH]c(=S)s1	25µM*	/	-3%	-10%	1.8µM*	-5%
O=C(NNC(=O)C1CC(c2cccs2)=NO1)NC1CCCCC1 (stereo unspecified)	-21%	/	-4%	3%	?	2%
Cc1oc2c(c1C(=O)c1ccc(Cl)cc1)C(=O)C(=O)c1ccccc1-2	22%	-26%	2.2µM*	?	?	-28%
COc1ccc(NC(=O)c2ccc3c(SCC(=O)O)c4c(nc3c2)CCCC4)cc1OC	/	/	?	7%	/	-17%
O=C(N/C=C/c1ccco1)NCc1ccccc1	?	/	?	-3%	22µM*	-9%
NNS(=O)(=O)c1ccc(N2CCCC2=O)c([N+](=O)[O-])c1	?	/	0%	-3%	18µM*	3%
CS(=O)(=O)N1CCC(Oc2ccccc2C(=O)N2CCNC(=O)C2)CC1	-1%	/	6%	2%	2%	-3%
CCN(Cc1ccccc1)C(=O)C1CCC(CNS(=O)(=O)c2ccc3c(c2)CCCC(=O)N3)CC1 (stereo unspecified)	/	/	2%	2%	/	0%
O=C(O)c1cccc(NC(=O)c2cccc(S(=O)(=O)N3CCc4ccccc4C3)c2)c1	11%	/	2%	8%	1%	5%
Cc1cccc(OCC(=O)Nc2cc(S(=O)(=O)N3CCCCC3)ccc2N2CCN(C)CC2)c1	-10%	/	-6%	10%	11µM*	-10%
Oc1ccc2ccccc2c1CN1CCN(c2ccccc2)CC1	?	?	?	3%	?	?
Cc1ccccc1CS(=O)(=O)c1ccc(C(=O)N2CCC(C)CC2)cc1[N+](=O)[O-]	10%	/	?	2%	-3%	-18%
O=C1C2C3CCCC3=C3CCCC3C2C(=O)N1c1ccc(F)cc1 (stereo unspecified)	1%	-5%	0%	-10%	1%	-7%
SMILES	JMJD2E inh	HPGD inh	Tau fibril ThT	Tau fibril FP	ALDH1A1 inh	Tau fluor counter
Cc1cc(C(=O)N2CCC(C)CC2)on1	-3%	/	/	-4%	/	-7%
CCCCn1c(=O)c(C(=O)c2ccccc2)nc2ccccc21	0%	-17%	-9%	2%	22µM*	-5%
Cc1nn(-c2ccccc2)c(N)c1N=Nc1cccnc1	5%	/	?	-2%	-7%	-11%
Cc1ccc2oc(-c3ccccc3)c(O)c(=O)c2c1	14µM*	-4%	?	-4%	-1%	-12%
CC(=O)Nc1cccc(-c2csc(Nc3ccccn3)n2)c1	-4%	-16%	?	1%	-11%	?
O=C(O)c1cccc(N2C(=O)/C(=C/c3ccc(SCc4ccc(Cl)cc4)o3)SC2=S)c1	22µM*	/	16µM*	?	25µM*	?
O=C(CSc1nnc(C2COc3ccccc3O2)o1)Nc1ccc(F)cc1Cl (stereo unspecified)	15%	/	5%	0%	10µM*	-2%
COc1ccc2c(c1)OCC1=C2CCC2(C)C(=O)CC=C12 (stereo unspecified)	?	?	20µM*	?	?	?
CC(=O)c1ccc(N2Cc3ccccc3/C2=N\C(=O)Nc2ccc(Cl)cc2)cc1	?	-12%	-12%	?	3%	-13%
COc1cccc(C(=O)CN2C(=O)C(C)(C)Oc3ccc(C(=O)N4CCCCCC4)cc32)c1	4%	2.2µM*	-16%	9%	?	-1%
COc1ccc(OC)c(NC(=O)Nc2cc(C(=O)O)ccc2C)c1	7%	/	2%	-4%	-15%	-3%
CC(C)OC(=O)CSc1nnc2c(n1)[nH]c1ccc(F)cc12	10%	/	1%	-10%	1%	-2%
Cc1cc(C(=O)Cn2ncc(Cl)c(Cl)c2=O)c(C)n1CC(F)(F)F	-4%	-1%	-13%	-2%	?	-6%
CCOC(=O)c1c(C)oc2c1c(C(c1cccnc1)N1CCN(C)CC1)c(O)c1ccccc12 (stereo unspecified)	-16%	-28%	?	11%	13µM*	-27%
O=C(Nc1ccccc1)c1cc2c(-c3ccccc3)nn(-c3ccccc3)c2s1	/	/	-1%	20µM*	/	?
Oc1ccc(/C=N/N2CCN(C3c4ccccc4-c4ccccc43)CC2)c(O)c1	-5%	/	-18%	?	?	13µM*[quencher]
CC(C)c1ccc(C(=O)CSc2n[nH]c(-c3ccncc3)n2)cc1	2%	-18%	-16%	-13%	?	?
COc1ccc(Nc2nnc(C)c(=O)[nH]2)c(OC)c1	-5%	/	/	12%	/	7%
Cc1ccc(C2C(C(=O)c3cccs3)=C(O)C(=O)N2CCN2CCOCC2)o1 (stereo unspecified)	?	-16%	1%	1%	18µM*	15%
CC1(C)CC1C(=O)Nc1ccc([N+](=O)[O-])cc1Br (stereo unspecified)	-4%	/	-7%	1%	-6%	-11%
Cc1cc(C)n2ncc(C(=O)O)c2n1	?	/	-1%	0%	2%	6%
CCOc1ccc(-n2cnnn2)cc1S(=O)(=O)Nc1c(C)cccc1C	-6%	14µM*	2%	-10%	6%	-1%
CCOc1cc(N2CCOCC2)c(OCC)cc1NC(=O)c1ccc2ccccc2n1	-17%	/	25µM*	12%	-8%	?
CCSc1nc2n(n1)C(c1ccc(C(=O)O)cc1)C(C(=O)Nc1ccccc1C)=C(C)N2 (stereo unspecified)	/	/	1%	-8%	/	-2%

Compound activity from PubChem BioAssay.
